Data: PubChem BioAssay (NCI)
The panel holds about 79,000 compounds, 15% with a hit somewhere; the sample as a whole holds those more often. Active and inactive are the calls of the source. Cut-off read from the data, not from the text of the source: active = growth inhibition above about 70%; inactive = the rest.

Assay: NCI Yeast Anticancer Drug Screen. Data for the wt2 strain (AID 169);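 note: 0% = growth of vehicle-treated yeast cultures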
Settings: S. cerevisiae wt2 strain growth inhibition, active compounds read high
Method: Growth inhibition of yeast strains with defined genetic alterations is measured as a screen for potential anti-cancer activity. Selected strains with alterations in DNA damage repair or cell cycle control were exposed to compounds and growth inhibition was measured relative to vehicle treated controls. The strain used in this assay is wt2

Measured: growth inhibition

Cc1nc(-c2cc3cc([N+](=O)[O-])ccc3oc2=O)cs1
active: at 100.0 µM 99%
inactive: at 1.2 µM -42% | at 3.7 µM -24% | at 11.0 µM -11% | at 33.0 µM 28%

COc1ccc(C/C=N/Nc2ccc([N+](=O)[O-])cc2)cc1OC
inactive: at 1.2 µM -2% | at 3.7 µM -1% | at 11.0 µM 5% | at 33.0 µM 5% | at 100.0 µM -3%

COC(C(O)CO)C(O)C(O)C(=O)NNc1ccccc1 (stereo not given)
active: at 100.0 µM 86%
inactive: at 1.2 µM -4% | at 3.7 µM 22% | at 11.0 µM 22% | at 33.0 µM 9%

CC(C)(C)CC(C)(C)c1cc(O)c(O)c(CN2CCCCC2)c1
inactive: at 1.2 µM -2% | at 3.7 µM -1% | at 11.0 µM 1% | at 33.0 µM 11% | at 100.0 µM 39%

Cc1ccc(Sc2ccccc2N)cc1
active: at 100.0 µM 98%
inactive: at 1.2 µM -16% | at 3.7 µM -2% | at 11.0 µM -17% | at 33.0 µM 35%

Cc1cc(S(=O)(=O)Nc2nnc3cnc4ccccc4n23)c(S)cc1Cl
inactive: at 1.2 µM -1% | at 3.7 µM -2% | at 11.0 µM 4% | at 33.0 µM 14% | at 100.0 µM 35%

CCCCOP(=O)(CCCP(=O)(OCCCC)OCCCC)OCCCC
inactive: at 1.2 µM -2% | at 3.7 µM -5% | at 11.0 µM -4% | at 33.0 µM 0%
active: at 100.0 µM 96%

CS(=O)(=O)OCCN(CCOS(C)(=O)=O)c1ccc(C=Nc2ccc(-c3csc(COc4ccccc4)n3)cc2)cc1
inactive: at 1.2 µM -4% | at 3.7 µM 11% | at 11.0 µM 54%
active: at 33.0 µM 92% | at 100.0 µM 91%
